Test results from PubChem BioAssay (NCATS).
Where “and” joins values, the source holds several entries; their conditions need not be identical. Equal entries are not always repeated. Inconclusive results are not listed. Where a call stands in place of a potency, no number is given. Unmarked numbers belong to inactive results. Calls of active or inactive are those of the source. Calls come from the whole dose curve; as a rule, active = well fitted curve in the direction sought with a large enough effect; inconclusive = small, poorly fitted or top-dose-only effect, or another doubt; inactive = no such curve, though single readings can be large; an effect the other way counts as inactive or inconclusive.

Assays:
[1] = Confirmatory screen NINDS Rhodamine qHTS for Zika virus inhibitors (AID 1347161); conditions: purified enzyme assay, Rhodamine110 substrate fluorescence, 15 min; series mostly up to 114 µM; note: nearly all actives have a fitted effect of over 60% in size; note: potency is the fitted concentration of half-maximal effect;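 for activity change, negative = inhibition: purified Zika NS2B-NS3 protease with linked NS2B cofactor domain and Rhodamine110 peptide substrate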
Summary of the method: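 Percent inhibition, normalized to uninhibited and enzyme-free controls, is fitted to a 4-parameter Hill equation. Fluorescence change comes from a 15-min cleavage of 1.5 microM bis-peptide Rhodamine110 substrate by 25 nM linked NS2B-NS3 at room temperature.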

[2] = system: Zika virus NS2B-NS3 protease (linked); assay: 384 well plate NINDS AMC confirmatory qHTS for Zika virus inhibitors (AID 1347163); conditions: Recombinant NS2B-NS3 protease, Ac-VKTGKR-AMC fluorescence; series mostly up to 100 µM; note: potency is the fitted concentration of half-maximal effect; nearly all actives have a fitted effect of over 50% in size
Summary of the method: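 Linked NS2B-NS3 protease (final 5 nM, 30 nM or 60 nM) was preincubated with compounds (final up to 1 mM) for ~15 minutes. Ac-VKTGKR-AMC substrate (final 30 microM) then reacted for 25 minutes at room temperature in the dark. Fluorescence (ex 355/em 460 nm) was normalized to no-enzyme and no-inhibitor controls.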

[3] = system: Zika virus NS2B-NS3 protease (linked construct); assay: 384 well plate NINDS Rhodamine confirmatory qHTS for Zika virus inhibitors (AID 1347164); conditions: rhodamine-110 peptide substrate fluorescence; series mostly up to 2 mM;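 note: fluorescence from protease cleavage of Ac-LKRR-rhodamine 110 substrate; nearly all actives have a fitted effect of over 65% in size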; note: potency is the fitted concentration of half-maximal effect; for activity change, negative = inhibition: top concentration of the series differs between compounds
Summary of the method: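 Linked protease at a final 5 nM, 30 nM or 60 nM was preincubated ~15 min with compounds, then given 10 microM Ac-LKRR-Rhodamine 110. Fluorescence (ex 485/em 538 nm) after 25 min in the dark at room temperature.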

[4] = Tertiary RLuc qRT-PCR qHTS assay for Zika virus inhibitors (AID 1347169); conditions: infected Vero cells, reporter luminescence, 48-72 h; series mostly up to 45.9 µM; note: nearly all actives have a fitted effect of over 55% in size; note: potency is the fitted concentration of half-maximal effect; for activity change, negative = inhibition: top concentration of the series differs between compounds
Summary of the method: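 Vero cells (1,000 per well) plated overnight at 37 degrees C, treated with compound in DMSO, then infected with recombinant ZIKV-RLuc (Cambodian) at MOI 1-2 for 48-72 hrs. Live-cell Renilla luciferase substrate added; luminescence read after 1-1.5 hrs.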

[5] = qHTS to identify inhibitors of the type 1 interferon - major histocompatibility complex class I in skeletal muscle: primary screen against the NCATS LOPAC collection (AID 1347405); conditions: iHSKM muscle cells, IFN-b-induced MHC-I HiBiT luminescence, 24 h; series mostly up to 45.9 µM;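 note: lytic HiBiT luminescence reporting HLA-B protein level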; note: potency is the fitted concentration of half-maximal effect
Summary of the method: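 Luminescence from HiBiT fused to endogenous HLA-B in CRISPR-engineered human myoblasts served as the read-out. Cells received 4.0 ng/ml IFN-beta plus compound (seven concentrations, 1:4.3 steps, highest 46 uM final) for 24 hrs before lytic detection.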

[6] = target: Lysine-specific demethylase 5B (Homo sapiens) (UniProt Q9UGL1); assay: Optimization screen for KDM5B Histone Demethylases FDH coupled qHTS against the LOPAC library (AID 1347166); conditions: KDM5B demethylation, FDH-coupled NADH fluorescence (FDH is formaldehyde dehydrogenase); series mostly up to 57.5 µM
Sequence of Lysine-specific demethylase 5B (Homo sapiens) (Q9UGL1 whole entry, looked up): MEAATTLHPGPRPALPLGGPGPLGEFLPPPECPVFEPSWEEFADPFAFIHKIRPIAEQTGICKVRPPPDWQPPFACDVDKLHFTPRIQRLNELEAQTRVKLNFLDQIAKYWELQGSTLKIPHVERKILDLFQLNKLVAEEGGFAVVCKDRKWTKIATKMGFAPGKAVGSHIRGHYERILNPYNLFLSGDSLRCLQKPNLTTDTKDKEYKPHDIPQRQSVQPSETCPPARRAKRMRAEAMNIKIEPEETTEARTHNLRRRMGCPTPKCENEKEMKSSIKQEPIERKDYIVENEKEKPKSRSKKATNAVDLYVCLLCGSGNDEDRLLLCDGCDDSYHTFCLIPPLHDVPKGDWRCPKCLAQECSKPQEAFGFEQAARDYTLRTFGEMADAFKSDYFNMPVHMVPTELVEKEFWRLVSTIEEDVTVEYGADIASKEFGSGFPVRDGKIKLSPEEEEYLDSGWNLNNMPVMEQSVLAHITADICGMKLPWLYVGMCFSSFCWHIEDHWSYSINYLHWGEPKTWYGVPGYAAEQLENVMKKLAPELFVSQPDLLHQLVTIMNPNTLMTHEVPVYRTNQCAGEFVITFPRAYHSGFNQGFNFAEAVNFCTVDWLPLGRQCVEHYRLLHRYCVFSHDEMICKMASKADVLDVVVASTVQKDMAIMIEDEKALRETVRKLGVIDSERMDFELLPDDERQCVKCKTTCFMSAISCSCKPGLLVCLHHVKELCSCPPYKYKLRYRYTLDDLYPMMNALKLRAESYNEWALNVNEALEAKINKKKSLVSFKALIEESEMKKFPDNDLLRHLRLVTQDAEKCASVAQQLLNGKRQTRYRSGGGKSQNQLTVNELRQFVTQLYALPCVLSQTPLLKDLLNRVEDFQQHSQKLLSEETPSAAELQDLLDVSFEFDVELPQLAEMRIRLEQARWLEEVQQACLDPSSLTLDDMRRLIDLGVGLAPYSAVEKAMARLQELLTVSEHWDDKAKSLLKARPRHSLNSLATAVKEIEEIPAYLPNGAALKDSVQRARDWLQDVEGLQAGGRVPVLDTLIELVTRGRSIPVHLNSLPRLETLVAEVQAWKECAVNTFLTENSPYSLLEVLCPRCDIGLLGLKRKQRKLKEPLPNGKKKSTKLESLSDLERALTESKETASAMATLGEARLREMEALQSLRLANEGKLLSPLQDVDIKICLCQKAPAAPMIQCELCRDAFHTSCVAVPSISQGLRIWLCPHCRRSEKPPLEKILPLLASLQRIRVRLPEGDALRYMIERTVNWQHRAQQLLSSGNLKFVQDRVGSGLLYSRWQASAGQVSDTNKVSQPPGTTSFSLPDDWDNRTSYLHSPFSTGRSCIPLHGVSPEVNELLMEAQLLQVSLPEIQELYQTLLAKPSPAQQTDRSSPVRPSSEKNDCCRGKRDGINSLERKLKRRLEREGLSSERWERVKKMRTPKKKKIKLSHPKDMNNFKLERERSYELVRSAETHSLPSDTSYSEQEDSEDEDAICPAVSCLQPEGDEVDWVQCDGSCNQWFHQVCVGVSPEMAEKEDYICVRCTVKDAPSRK
Summary of the method: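 KDM5BDeltaAP (200nM final) preincubated 10 min with compound, then 12.5uM H3K4Me3, 25uM a-ketoglutarate, ascorbate, Fe(II), NAD+ and FDH added; 50mM HEPES pH 7.5, 0.01% Tween-20. NADH fluorescence (340/450 nm) change over 30 min, room temperature.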

[7] = Vero cells viability qHTS for Zika virus inhibitors (AID 1347167); conditions: cytotoxicity counter-screen (Zika); series mostly up to 45.9 µM
Summary of the method: (§1)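 Counter-screen for cytotoxicity of hits from NS2B-NS3 protease qHTS. Overnight-attached cells (2.5 x 10^5 cells/mL, DMEM/4% FBS) were dosed in titration, incubated 24 to 48 hours, then assayed by CellTiter Glo.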

[8] = HepG2 cells viability qHTS for Zika virus inhibitors (AID 1347168); conditions: Zika counter-screen; series mostly up to 45.9 µM
Summary of the method: as §1

[9] = qHTS to identify inhibitors of the type 1 interferon - major histocompatibility complex class I in skeletal muscle: primary screen against the NCATS Pharmaceutical Collection (AID 1347407); conditions: human skeletal muscle cells, IFN-b-induced MHC-I HiBiT luminescence, 24 h; series mostly up to 45.9 µM;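 note: luminescence of HiBiT knocked into endogenous HLA-B as interferon-induced MHC class I level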
Summary of the method: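 Immortalized human myoblasts (C25cl48) with HiBiT knocked into endogenous HLA-B*08:01 were stimulated with 4 ng/ml IFN-beta and treated with compounds (8-point, 1:5, top 46 uM final) for 24 h at 37 C; HiBiT lytic luminescence read.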

## O=c1c(O)c(-c2ccc(O)cc2O)oc2cc(O)cc(O)c12
[1]
  Potency: 12.6 µM (active)
[2]
  Potency: 141 µM (active)
[3]
  Potency: 50.1 µM (active)
[4]
  Potency: inactive
[5]
  Potency: inactive

## CNC[C@H](O)c1ccc(O)c(O)c1
[5]
  Potency: inactive

## C[C@@H](c1ncncc1F)[C@](O)(Cn1cncn1)c1ccc(F)cc1F
[5]
  Potency: inactive

## Cc1c(OCC(F)(F)F)ccnc1CS(=O)c1nc2ccccc2[nH]1 (stereo unspecified)
[1]
  Potency: inactive
[6]
  outcome: inactive
[7]
  Potency: inactive
[8]
  Potency: inactive
[4]
  Potency: inactive
[5]
  Potency: inactive

## NCCCCNCCCN
[6]
  outcome: inactive
[5]
  Potency: inactive

## COc1cc2c(cc1OC)C1CC(=O)C(CC(C)C)CN1CC2 (stereo unspecified)
[1]
  Potency: inactive
[7]
  Potency: inactive
[8]
  Potency: inactive
[4]
  Potency: inactive
[5]
  Potency: inactive

## Nc1nc(OCc2ccccc2)c2[nH]cnc2n1
[6]
  outcome: inactive

## Cc1nc(-c2ccc(OCC(C)C)c(C#N)c2)sc1C(=O)O
[1]
  Potency: 31.2 µM (active)
[7]
  Potency: inactive
[8]
  Potency: inactive
[4]
  Potency: inactive
[9]
  Potency: inactive

## Cc1cc(O)c2c(c1)C(=O)c1cc(O)cc(O)c1C2=O
[6]
  outcome: inactive
[5]
  Potency: inactive

## Nc1nc(N)c(N=O)c(OCC2CCCCC2)n1
[6]
  outcome: inactive

## C[C@H](Cc1ccc(O)c(O)c1)[C@@H](C)Cc1ccc(O)c(O)c1
[5]
  Potency: inactive

## O=C(CCc1ccc(O)cc1)c1c(O)cc(O)cc1O
[5]
  Potency: inactive

## O=C(O)c1cccnc1Nc1cccc(C(F)(F)F)c1
[6]
  outcome: inactive
[5]
  Potency: inactive
[9]
  Potency: inactive

## CC1(C)C(=O)N(CCN2CCC(C(=O)c3ccc(F)cc3)CC2)c2ccccc21
[6]
  outcome: inactive
[5]
  Potency: inactive

## Oc1ccc(-c2nc(-c3ccc(F)cc3)c(-c3ccncc3)[nH]2)cc1
[1]
  Potency: inactive
[7]
  Potency: inactive
[8]
  Potency: inactive

## Clc1ccc2c(N3CCN(CCCN4CCN(c5ccnc6cc(Cl)ccc56)CC4)CC3)ccnc2c1
[5]
  Potency: inactive

## Cc1cccc(C#Cc2ccccc2)n1
[6]
  outcome: inactive
[5]
  Potency: inactive

## CCc1nc(N)nc(N)c1-c1ccc(Cl)cc1
[1]
  Potency: inactive
[7]
  Potency: inactive
[4]
  Potency: 11.7 µM (active) and 16.5 µM (active)

## O=C(c1ccccc1)c1ccc2n1CCC2C(=O)O (stereo unspecified)
[6]
  outcome: inactive
[5]
  Potency: inactive
[9]
  Potency: inactive

## CC(=O)N1CCN(c2ccc(OC[C@H]3CO[C@](Cn4ccnc4)(c4ccc(Cl)cc4Cl)O3)cc2)CC1
[6]
  outcome: inactive
[5]
  Potency: inactive

## CCOC(=O)C1=C(O)C(=O)N(Cc2ccccc2)C1
[5]
  Potency: inactive

## CCOC(=O)C(C)Oc1cccc2c(=O)n(CC(=O)Nc3ccc4c(c3)OCCO4)ccc12 (stereo unspecified)
[5]
  Potency: inactive

## O=Nc1c(-c2c(O)[nH]c3cc(Br)ccc23)[nH]c2ccccc12
[6]
  outcome: inactive
[5]
  Potency: 15.8 µM (active)

## O=C(O)c1cn(-c2ccc(F)cc2)c2cc(N3CCNCC3)c(F)cc2c1=O
[7]
  Potency: inactive
[8]
  Potency: inactive
[4]
  Potency: inactive

## O=C1c2c(O)cc(O)cc2OC(c2ccc(O)c(O)c2)C1O (stereo unspecified)
[5]
  Potency: inactive

## C[C@@H](N)C1CCC(C(=O)Nc2ccncc2)CC1 (stereo partly specified)
[6]
  outcome: inactive
[5]
  Potency: inactive

## O=c1c(O)c(-c2cc(O)c(O)c(O)c2)oc2cc(O)cc(O)c12
[1]
  Potency: 14.1 µM (active)
[2]
  Potency: 158 µM (active)
[3]
  Potency: 39.8 µM (active)
[4]
  activity change, negative = inhibition: 40.4% [at 3.57 µM]
[5]
  Potency: inactive

## O=C1c2ccccc2-c2n[nH]c3cccc1c23
[6]
  outcome: inactive

## Nc1ccn([C@@H]2O[C@H](CO)[C@@H](O)C2O)c(=O)n1 (stereo partly specified)
[6]
  outcome: inactive

## S=c1nc[nH]c2nc[nH]c12
[7]
  Potency: inactive
[8]
  Potency: inactive
[4]
  Potency: 20.8 µM (active)
[9]
  Potency: inactive

## Cc1cc(Cl)ccc1OCCCC(=O)NO
[5]
  Potency: inactive

## CC1(C)NC(=O)N(c2ccc([N+](=O)[O-])c(C(F)(F)F)c2)C1=O
[6]
  outcome: inactive
[5]
  Potency: inactive
[9]
  Potency: inactive

## COc1c2occc2cc2ccc(=O)oc12
[3]
  Potency: inactive
[7]
  Potency: inactive
[8]
  Potency: inactive
[4]
  Potency: inactive

## O=c1ccc2ccc(O)c(O)c2o1
[5]
  Potency: inactive

## NNc1nncc2ccccc12
[5]
  Potency: inactive
